Mtb betalactam: beta-lactam sensitization of Mtb H37Rv | M. tuberculosis H37Rv growth with meropenem, percent inhibition | inhibition, % at 25 µM | 330,000 tested, 0.27% active; call rule not given here;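 further: growth measured after seven days incubation then overnight dye step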
GDH-TPI counter: counter-screen for M. tuberculosis FBA inhibitors: GDH-TPI coupled enzymes; inhibition, % at 4.8 µM; 360,000 tested, 1.2% active; GDH-TPI coupled enzyme counterscreen, NADH absorbance; in the data active means inhibition above about 30%
Mtb hypoxia rep: inhibitors of hypoxia-regulated fluorescent reporter in Mycobacterium tuberculosis | AID 1159583 | fluorescence inhibition, % (no concentration beside the values) | 300,000 tested, 0.1% active | M. tuberculosis hypoxia-regulated fluorescent reporter, fluorescence; in the data active means fluorescence inhibition mostly above about 23%, no sharp cut-off; inactive means mostly below about 17%
Mtb FBA inh: Mtb fructose-bisphosphate aldolase inhibition; inhibition, % at 1 µM; purified M. tuberculosis FBA, fluorescence read-out; 360,000 tested, 2.3% active; in the data active means inhibition above about 27%
Target sequence (P9WQA3 whole entry, looked up): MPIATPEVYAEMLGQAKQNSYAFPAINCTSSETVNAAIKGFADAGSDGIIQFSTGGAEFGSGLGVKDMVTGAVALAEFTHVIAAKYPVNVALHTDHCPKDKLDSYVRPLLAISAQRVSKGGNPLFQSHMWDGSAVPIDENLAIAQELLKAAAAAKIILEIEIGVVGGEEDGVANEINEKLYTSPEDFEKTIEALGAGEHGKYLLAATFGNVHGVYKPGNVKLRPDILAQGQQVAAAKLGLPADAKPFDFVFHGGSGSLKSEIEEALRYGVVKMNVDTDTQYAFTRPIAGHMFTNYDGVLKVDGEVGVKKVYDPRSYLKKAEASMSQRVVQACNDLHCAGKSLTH
VHR inh abs: DUSP3 (human) phosphatase inhibition. AID 1654. 290,000 tested, 0.52% active. recombinant VHR phosphatase, pNPP absorbance. inhibition, % at 13.3 µM. P51452; in the data active means inhibition above about 50%
Of the large screens only hits and unclear results are named; the others gave an inactive call. Most compounds without a hit are left out; they make up all but 3.6% or so of the library.

CC1(C)C=C(c2ccc(C=O)s2)CC(C)(C)N1C=O	GDH-TPI counter 32
CCn1c(=O)n(CC)c2cc(N3CCCC3)c(NC(=O)c3c(F)cccc3F)cc21	VHR inh abs 57.0
CCOC(=O)C(=CNc1ccc(S(N)(=O)=O)cc1)C(=O)OCC	GDH-TPI counter 41
Nc1nnc(CC(=O)N/N=C/c2ccc(-c3ccccc3)o2)s1	GDH-TPI counter 47 (no result: Mtb hypoxia rep)
O=C(O)CC1S/C(=N/N=Cc2ccc(-c3ccc(Cl)c([N+](=O)[O-])c3)o2)NC1=O (stereo unspecified)	none (no result: Mtb betalactam, GDH-TPI counter, Mtb FBA inh, VHR inh abs)
C=C1CSc2nc(=O)c3c4c(sc3n21)CCC4	Mtb hypoxia rep 42.5
Cc1cc(=O)oc2cc(OC(C)C(=O)NCC3CCC(C(=O)O)CC3)ccc12 (stereo unspecified)	Mtb FBA inh 27.6 (no result: Mtb hypoxia rep)
Clc1ccc(N2CCN(c3ncnc4c3oc3ccccc34)CC2)cc1	VHR inh abs 50.5
CCc1nnc(NC(=O)Cc2ccc(OC)cc2)s1	none
CCCCC(CC)COCCCN=Cc1c(O)[nH]c(=S)[nH]c1=O (stereo unspecified)	GDH-TPI counter 39
CCc1ccc(C(C)=NNC(=O)c2c[nH]c3ccccc23)s1	none (no result: Mtb betalactam, GDH-TPI counter, Mtb FBA inh, VHR inh abs)
COC(=O)C1=C(C(=O)OC)C2N(Cc3ccccc3)c3ccccc3[C@@]23CC(C(=O)OC)N(C(C)=O)C3=N1 (stereo partly specified)	none (no result: Mtb betalactam, GDH-TPI counter, Mtb FBA inh, VHR inh abs)
COc1cc(/C=C(\C#N)c2nc3ccc(C)cc3[nH]2)cc([N+](=O)[O-])c1O	none (not shown: Mtb betalactam, Mtb hypoxia rep)
Cc1ccc(C(=O)N/C(=C\c2ccc(-c3cc(Cl)ccc3Cl)o2)C(=O)NCc2cccnc2)cc1	GDH-TPI counter 40
CC(c1ccco1)N(C(=O)c1ccccc1NS(=O)(=O)c1ccc(Cl)c([N+](=O)[O-])c1)c1ccccn1 (stereo unspecified)	GDH-TPI counter 32.1
COc1ccc(C(C(=O)NCC2CCCO2)N(C(=O)CNC(=O)c2ccco2)c2cc(C)cc(C)c2)cc1OC (stereo unspecified)	none
CCN1C(=O)[C@@H]2[C@@H](c3ccc(-c4cc(C(C)=O)cs4)cc3)N3CCC[C@@]3(C(=O)OC)[C@@H]2C1=O	GDH-TPI counter 36 (no result: Mtb betalactam, Mtb hypoxia rep, VHR inh abs)
Cc1ccc(/C=N/Nc2ccnc3cc(Cl)ccc23)c(C)c1	VHR inh abs 87.0 (no result: Mtb hypoxia rep)
Cc1cccc(S(=O)(=O)Nc2ccc(-c3nc4ccc(C)cc4s3)cc2)c1	Mtb FBA inh active
CC(=O)/C(=N/Nc1ccccc1)Sc1nnc(CCc2ccccc2)n1-c1ccccc1	GDH-TPI counter 31.7 (no result: Mtb hypoxia rep)
COC(=O)c1ccc(C(=O)OC)c(NC(=S)N2CCN(c3cccc(Cl)c3)CC2)c1	none
O=C(O)C1=CC(c2ccc3c(c2)OCO3)CC(OCCCCO)O1 (stereo unspecified)	none (no result: Mtb betalactam, GDH-TPI counter, Mtb FBA inh, VHR inh abs)
CCC(C=NNC(=O)CCCCC(=O)NN=CC(CC)CC)CC	none (no result: Mtb betalactam, GDH-TPI counter, Mtb FBA inh, VHR inh abs)
O=C(Nc1ccccc1)C1=CC(c2coc3ccccc3c2=O)CC(OCCCCO)O1 (stereo unspecified)	none (no result: Mtb betalactam, GDH-TPI counter, Mtb FBA inh, VHR inh abs)
Fc1ccc(-c2cc3nc(-c4ccccc4)cc(N4CCOCC4)n3n2)cc1	none
CN(C)CCCNc1nc(N)c([N+](=O)[O-])c(NCCO)n1	GDH-TPI counter 38.2
CCOc1ccc(-c2cc(C)[n+](CCc3ccc(OC)c(OC)c3)c(-c3ccc(OCC)cc3)c2)cc1	GDH-TPI counter 30.7 (not shown: Mtb hypoxia rep)
Cc1csc(NN=Cc2cccnc2)n1	none (no result: Mtb betalactam, GDH-TPI counter, Mtb FBA inh, VHR inh abs)
O=C(N=Nc1c(O)[nH]c2ccc(Br)cc12)c1ccco1	GDH-TPI counter 38.9 (no result: Mtb betalactam, Mtb hypoxia rep, VHR inh abs)
Clc1nc2sccn2c1/C=N/n1cnc2ccccc21	GDH-TPI counter 47 (no result: Mtb hypoxia rep)
O=C(COc1ccc2c(-c3ccccc3)cc(=O)oc2c1)NCCCN1CCOCC1	none
Cc1ccc(-c2ccc(/C=N/NC(=O)Cc3nnc(N)s3)o2)cc1Cl	none (no result: Mtb hypoxia rep)
COCCCNC(=O)C[C@H]1C[C@H](C(=O)N2CCOCC2)[C@@]2(CCC3CCCC3)c3[nH]c4cc(-c5ccco5)ccc4c3CCN2C1=O	none (no result: Mtb betalactam, VHR inh abs)
c1ccc2c(c1)[nH]c1ccccc12	none (no result: Mtb hypoxia rep, VHR inh abs)
Oc1ccc(/C=N/NC(=S)NC2CC3CCC2C3)cc1 (stereo unspecified)	GDH-TPI counter 61 (no result: Mtb hypoxia rep)
CCc1ccc(N=C2NC(=O)/C(=C/c3cc(Br)c(OCC(=O)O)c(OC)c3)S2)cc1	GDH-TPI counter 34.0 (no result: Mtb hypoxia rep, VHR inh abs)
COc1ccc(Br)cc1/C=C/c1ccc2cccc(O)c2n1	VHR inh abs 57
c1cc(-c2ccc(CN3CCOCC3)cc2)n2ccnc2c1	Mtb FBA inh active (no result: Mtb betalactam, Mtb hypoxia rep, VHR inh abs)
O=C(Nc1c(-c2ccccc2)nc2ccccn12)c1ccccc1	none
COc1ccc(C=c2sc(=CC(=O)c3ccc(C)cc3)[nH]c2=O)cc1OC	none (no result: Mtb betalactam, GDH-TPI counter, Mtb FBA inh, VHR inh abs)
Cc1ccc2c(c1)NC(=O)[C@@]1(C)C(c3ccccc3)C3COc4ccc(Cl)cc4C3N1C2=O (stereo partly specified)	none (no result: Mtb betalactam, GDH-TPI counter, Mtb FBA inh, VHR inh abs)
